Measurements published in ChEMBL document CHEMBL3988442, “University of Dundee, Small-Polar-MMV Screening Library” (2021).
The whole screen tested about 69,000 compounds, of which about 950 (1.4%) showed an effect of 50% or more. Shown is part of a subset that was picked to be rich in strong results.

Each compound was assayed on Mycobacterium tuberculosis (assay: Cornell M. t heat shock assay; also: in the data most compounds retested in dose-response had high values).
Type: functional, organism-based
Set-up: dose or concentration left out as unconfirmed

| SMILES | Percent Effect |
| --- | --- |
| Cn1cc(CN2CCc3c(nc(-c4ccccn4)[nH]c3=O)C2)cn1 | -205.6% |
| COc1ccc(CCNC(=O)Nc2cc(C)nn2C)cc1 | 8.379% |
| COc1ccccc1[C@@H]1CN(Cc2cc(C(C)(C)C)[nH]n2)C[C@H]1C(=O)O | 79.87% |
| O=C(O)C(F)(F)F.c1csc(CN2CCn3c(Cn4cncn4)cnc3C2)n1 | -82.66% |
| O=C(NC1CCS(=O)(=O)C1)c1cn(C2CC2)c(=O)c2ccccc12 (configuration not stated) | 62.62% |
| CCCc1cc(=O)n(CC(N)=O)c(-n2nc(C)cc2C)n1 | 28.09% |
| COCCN1C[C@H]2CC[C@@H]1CN(Cc1ccc3ccccc3n1)C2 | 46.17% |
| Cc1cc(C)n(CC2CCCN2C(=O)c2nccc3ccccc23)n1 (configuration not stated) | 3.715% |
| CCOc1ccc(Br)cc1C1CCCCN1.Cl (configuration not stated) | 18.96% |
| Cc1cnn(CC2CCCN2CC(=O)Nc2cc(C(C)(C)C)no2)c1 (configuration not stated) | 73.93% |
| CNCC(=O)N1CCCC1c1n[nH]cc1-c1ccccc1F.Cl (configuration not stated) | -23.25% |
| CNC(=O)COC1COC2(CCN(Cc3ccncc3F)CC2)C1.O=C(O)C(F)(F)F (configuration not stated) | 44.76% |
| c1ccc(OCCNCc2cccs2)nc1 | -4.17% |
| CC(C)c1nn(C)c(N(C)C)c1CNCc1cccc2cccnc12.Cl | 16.12% |
| CC(Cn1cccn1)NCc1ccc(OCc2ccncc2)cc1 (configuration not stated) | -3.58% |
| c1cnn(CCNCc2csc(-c3ccsc3)n2)c1 | 52.72% |
| Cn1ccnc1-c1ccc(NCC2COc3ccccc3O2)nn1 (configuration not stated) | 32.53% |
| CC(C)C[C@H](N)COc1cccc(F)c1Oc1ccc(Cl)cc1 | 105.7% |
| CNC(=O)CN1CCC2(CCCN(CC3CCOC3)C2)CC1.O=C(O)C(F)(F)F.O=C(O)C(F)(F)F (configuration not stated) | 3.829% |
| CC(C)CN1Cc2nc(N3CCCC3)ncc2C1=O | -13.83% |
| Cc1nc(C2CCCN2Cc2cc(Cl)c3c(c2)OCCCO3)no1 (configuration not stated) | 45.55% |
| CC(OCC1CC1)C(=O)Nc1ccn(Cc2ccccc2)n1 (configuration not stated) | -11.4% |
| CC(=O)N1CCCC1c1nnn2cc(NCc3cccnc3)ccc12.O=C(O)C(F)(F)F.O=C(O)C(F)(F)F (configuration not stated) | 27.19% |

| SMILES | Percent Effect |
| --- | --- |
| COc1c(CNC(c2ccc(F)cc2)c2nccn2C)c(C)nn1C (configuration not stated) | -11.67% |
| CN(C)C(=O)[C@H]1CO[C@H]2CCN(c3ncc(F)cn3)C[C@H]2C1.O=C(O)C(F)(F)F | 5.292% |
| O=C(O)C(F)(F)F.O=C(c1ccc(F)cc1)N1C[C@@H]2CCN(c3cccnc3)C[C@@H]2C1 | -7.242% |
| Cl.N#Cc1cccnc1OC1CCNCC1 | -9.035% |
| CCCS(=O)(=O)NCCn1ccc(-c2cccs2)n1 | -4.478% |
| CC(CCSc1ccccc1)N1CCN(C(=O)c2ccccc2O)CC1 (configuration not stated) | 35.88% |
| CC(C)CNC(=O)N1CC[C@@H]2CN(Cc3cccnc3)S(=O)(=O)[C@@H]2CC1.O=C(O)C(F)(F)F | 36.35% |
| COc1ccc(-c2n[nH]cc2CNC2CCN(C3CC3)CC2)cc1.Cl | -33.63% |
| Cn1c(CCC(=O)N2CCCC3(CC2)CNC(=O)O3)nc2cccnc21 (configuration not stated) | -15.92% |
| COCCN1CCC(c2nc3ccc(NC4CCC4)cn3n2)CC1.O=C(O)C(F)(F)F | 43.84% |
| Cc1ncc(CN(C)Cc2nc3cc(Cl)ccc3n2C)s1 | 61.31% |
| COc1ccc(N2CCN(C(=O)Cn3nccc3C)CC2(C)C)cc1 | 16.6% |
| Cc1ccsc1C(=O)N1CC2CC1(C(=O)NCC1CC1)C2 | -11.04% |
| CC(=O)Nc1cccc(CN2CCCC2C(=O)Nc2nccs2)c1 (configuration not stated) | -15.37% |
| Cc1sc2nc(CCN)nc(N(CCN(C)C)CC3CCCO3)c2c1C (configuration not stated) | -25.67% |
| Cc1csc(NC(=O)c2cnc(C3CCCN3)cn2)n1.Cl (configuration not stated) | 82.89% |
| O=C(c1cccnc1SCc1ccccc1)N1CC[C@@H](O)C1 | 7.782% |
| NC1(c2nc(-c3ccccc3)cc(=O)[nH]2)CCCC1 | -2.897% |
| Cc1nc(CN2CCOCC3(CCN(c4ccccn4)C3)C2)cs1.O=C(O)C(F)(F)F.O=C(O)C(F)(F)F (configuration not stated) | -41.64% |
| COc1cccc2sc(N3CC(OC(C)=O)C3)nc12 | 4.303% |
| COc1ccc(NC(=O)Cn2nc(C)c(C)cc2=O)cc1OC | 2.159% |
| Cc1cc(CCC(=O)Nc2nncs2)nc(C2CCCN2)n1.Cl (configuration not stated) | -11.36% |
| O=C(O)C(F)(F)F.O=C(c1ccc(F)cc1)N1C[C@@H]2COC[C@]2(COc2cccnc2)C1 | 37.91% |

| SMILES | Percent Effect |
| --- | --- |
| Cl.O=C(CN1CCCC1=O)N1CCC(O)(Cn2ccc3ccncc32)CC1 | 9.776% |
| Cc1cccc(CN2CCC(Cc3ccccc3F)CC2)n1 | 100.5% |
| CNc1cncc(C2CCCN2Cc2ccnc(C)n2)n1 (configuration not stated) | -20.32% |
| O=C(NC1CC1)[C@@H]1CCO[C@@H]2CCN(Cc3ccsc3)C[C@H]21.O=C(O)C(F)(F)F | -0.7242% |
| O=C(CCn1c(=O)oc2ccccc21)NCC(O)c1ccc(F)c(F)c1 (configuration not stated) | 64.78% |
| CCC(C)S(=O)(=O)N1CCc2nc(C3CCNCC3)ncc2C1.Cl (configuration not stated) | -3.075% |
| COC1CN(C(=O)OCC(C)C)CCC(=O)N(C)c2ccccc21 (configuration not stated) | 53.04% |
| CCC1CN(C(=O)c2ccc(=O)[nH]c2)CCC(=O)N1Cc1ccccc1 (configuration not stated) | 106.1% |
| Cl.Cl.O=C([C@H]1CCCN1)N1CC2(CCNCC2)c2cc(Cl)ccc21 | -22.31% |
| CC(C)c1noc(CS(=O)(=O)Cc2nc(C(C)C)no2)n1 | -44.125% |
| Cc1noc(C)c1CN1CC[C@H]2OCC[C@@]2(C(=O)N(C)C)C1.O=C(O)C(F)(F)F | -9.212% |
| O=C(O)C(F)(F)F.O=S(=O)(C1CC1)N1CCCn2cnc(COc3cccnc3)c2C1 | 9.967% |
| CN1CCOC(CNCc2csc(C3CCCC3)n2)C1 (configuration not stated) | 51.17% |
| CCn1ncc2c1C(COC)N(C(=O)c1cccs1)CC2.O=C(O)C(F)(F)F (configuration not stated) | 19.39% |
| CCc1nc(CN2CCCN(C(=O)c3cn[nH]c3CC)CC2)cs1 | 52.06% |
| Cc1cc(CN2C[C@H]3CC[C@@H]2CN(C2Cc4ccccc4C2)C3)on1 | 16.59% |
| O=C(O)C(F)(F)F.O=C(O)[C@]12CCCN(C3CCOC3)C[C@H]1CN(c1nncs1)C2 (some centres not stated) | 32.9% |
| CCC(C)(C)NC(=O)c1ncn2c1CN(C)S(=O)(=O)c1ccccc1-2.O=C(O)C(F)(F)F | -13.28% |
| CN(C)CCN1C(=O)CCC12CCN(Cc1cccs1)CC2.O=C(O)C(F)(F)F.O=C(O)C(F)(F)F | -4.329% |
| COCc1nn(C(C)C)c2c1CCN(Cc1nccs1)C2.O=C(O)C(F)(F)F | -16.62% |
| CCOC(=O)CSc1nnc([C@@H](N)C(C)CC)o1.Cl (some centres not stated) | -17.57% |
| Cc1cnn(CC2CCCN2CC(=O)Nc2cc(C)on2)c1 (configuration not stated) | -31.38% |
| CN(C)C(C(=O)N1CCSCC1)c1ccccc1F (configuration not stated) | 7.911% |

| SMILES | Percent Effect |
| --- | --- |
| COCCN(CC1CC1)c1nc(CCN)nc2sc(C)c(C)c12 | 9.263% |
| CNc1cncc(C2CCCN2S(=O)(=O)c2ccccc2)n1 (configuration not stated) | -16.46% |
| O=C1C[C@H]2CC[C@@H](CN1)N2C(=O)CCCc1ccc(Cl)cc1 | -2.57% |
| CCc1cc(NCCCNS(C)(=O)=O)nc(-c2ccncc2)n1 | -1.348% |
| Cc1nnc([C@]23COC[C@H]2CN(S(=O)(=O)c2cccnc2)C3)o1.O=C(O)C(F)(F)F | 48.22% |
| CNc1ncc(-c2ccc(NC(=O)[C@@H]3CCCCN3)cc2)cn1 | -9.316% |
| NC(=O)CN1CCCC1c1csc(Nc2cnccn2)n1 (configuration not stated) | 58.45% |
| CCCn1[nH]cc/c1=N\C(=O)CN1CCc2c(nc(C3CC3)n2C)C1 | 7.757% |
| COc1cccc(CN2C[C@@H]3COC[C@]3(COCc3ccncc3)C2)c1.O=C(O)C(F)(F)F.O=C(O)C(F)(F)F | -3.091% |
| O=C(CCc1cc(O)no1)N1CCC(Cc2ccc(F)cc2)CC1 | 4.65% |
| O=C1N(Cc2ccccc2F)CCCC12CCN(C1CCSCC1)C2 (configuration not stated) | 35.05% |
| Cc1ccc(C(=O)N2CCC3(CC2)CC(N2CCOCC2)C3)cc1.O=C(O)C(F)(F)F | 4.537% |
| Cc1cc(N2CCC(c3nnc(CN(C)C)n3C3CC3)CC2)ccn1 | -0.4086% |
| CC(=O)c1ccc(NC(=O)NCc2cccc(N(C)C)n2)cc1C | 63.04% |
| Fc1ccc(N2CCCN(c3ccc(Cn4ccnc4)cn3)CC2)cc1 | 107.2% |
| COCC(=O)N(C)Cc1nc(N2CCCC2)ncc1-c1ccncc1.Cl | -16.19% |
| O[C@@H]1CN(c2cnc3ccccc3n2)CC[C@H]1c1ccc2c(c1)OCO2 | 107.1% |
| Cc1ccc(CNCc2c[nH]nc2C(C)(C)C)c(OC2CCOC2)c1 (configuration not stated) | 18.1% |
| O=C(O)C(F)(F)F.O=C(c1ncccn1)N1CCC[C@]2(C[C@@H](Oc3ncccc3F)CO2)C1 | -26.7% |
| COCCN(C/C=C/c1ccccc1)Cc1ncc[nH]1 | 14.48% |
| O=C(N[C@@H]1CN(Cc2ccoc2)C[C@@H]2CCCO[C@@H]21)C1CCC1 | 51.5% |
| O=C(c1ccc2[nH]ccc2c1)N1CCn2cnc(COCC3CC3)c2C1 | 54.29% |
| Cn1ccnc1-c1ccc(NC[C@H]2CCc3ccccc3O2)nn1 | 50.1% |
